Mcl1 Bid PPI = disrupts binding of human Mcl-1 to Bid peptide; 220,000 tested, 0.97% active; Q07820; TR-FRET Mcl-1/Bid-Dy647 peptide binding, 1536-well; inhibition, % at 21.7 µM;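 active = compounds that cut the binding signal by more than half at the single screening dose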;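 note: His-tagged Mcl-1 with europium anti-His antibody binding Bid BH3 peptide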
Target sequence (Q07820 whole entry, looked up): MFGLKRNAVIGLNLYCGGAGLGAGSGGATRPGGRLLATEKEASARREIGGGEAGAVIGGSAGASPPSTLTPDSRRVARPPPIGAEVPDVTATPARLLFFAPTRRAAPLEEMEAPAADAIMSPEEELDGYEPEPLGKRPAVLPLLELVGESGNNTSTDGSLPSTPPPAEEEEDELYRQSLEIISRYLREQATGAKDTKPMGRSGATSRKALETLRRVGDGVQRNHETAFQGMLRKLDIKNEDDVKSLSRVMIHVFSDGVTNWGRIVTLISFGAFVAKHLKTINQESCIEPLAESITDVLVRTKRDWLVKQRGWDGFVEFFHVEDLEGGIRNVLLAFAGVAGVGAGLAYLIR
14-3-3 Bad inh = disrupts binding of bovine 14-3-3 zeta to phospho-Bad peptide | P63103 | TR-FRET 14-3-3zeta/Dy647-pBad peptide displacement, 1 h | inhibition, % at 21.7 µM | 220,000 tested, 0.71% active;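 active = inhibition above about 70%, limit read from the data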
Target sequence (P63103 whole entry, looked up): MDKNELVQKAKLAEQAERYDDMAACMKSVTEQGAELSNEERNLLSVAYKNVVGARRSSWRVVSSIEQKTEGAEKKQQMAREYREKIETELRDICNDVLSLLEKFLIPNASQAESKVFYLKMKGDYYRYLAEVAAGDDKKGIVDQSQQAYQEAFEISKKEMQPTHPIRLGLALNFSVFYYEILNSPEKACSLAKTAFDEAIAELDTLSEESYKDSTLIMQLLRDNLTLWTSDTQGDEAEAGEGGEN
Mcl-1 Bim block = disrupts Bim peptide binding to human Mcl-1; Bead-based flow cytometry, Bim peptide-Mcl-1 binding; AID 1009; 190,000 tested, 0.1% active; inhibition, % at 10 µM; Q07820; in the data active = inhibition above about 40%
Mcl1 Noxa PPI = disrupts binding of human Mcl-1 to Noxa peptide. TR-FRET Mcl-1/Noxa peptide binding, 2 h. inhibition, % at 21.7 µM. 220,000 tested, 1.5% active;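 active = compounds that cut the protein-peptide binding signal by more than 50% relative to plate controls in a single-dose test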;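 note: His-tagged Mcl-1 with rhodamine Noxa BH3 peptide and terbium anti-His antibody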
p47phox inh = p47phox (human) inhibition; P14598; p47phox/p22phox peptide binding, fluorescence polarization, 2 h; inhibition, % at 24.7 µM; 220,000 tested, 0.53% active
eIF4E 4G PPI = inhibitors of eIF4E and eIF4G interaction in translation initiation. TR-FRET eIF4E-eIF4GI(517-606) binding, 2 h. 220,000 tested, 0.37% active. inhibition, % at 21.7 µM. P63073+Q04637. AID 782
Of the large screens only hits and unclear results are named; the others gave an inactive call; [ ] = remark or other dose. The list is not random: actives were taken first. Their share in the collection is about 3.4%.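 Rule for the calls, unless noted: active = inhibition above about 30% (limit read from the data); inactive = the rest.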

COc1ccc(-c2ccc(CCC(=O)O)n2NC(=O)c2cccs2)cc1	none
COc1ccc(N=C2NC(=O)/C(=C\C=C\c3ccco3)S2)cc1	Mcl1 Noxa PPI 82
CCc1nnc(NC(=O)CSc2ccc(-c3nc4ccc(C)cc4[nH]3)cn2)s1	Mcl1 Noxa PPI 58
NC(N)=NS(=O)(=O)c1ccc(NC(=S)NC(=O)c2sc3ccccc3c2Cl)cc1	Mcl1 Bid PPI 82, 14-3-3 Bad inh 76
CSc1ccc(/C=N/Nc2cccc(C(=O)O)c2)cc1	14-3-3 Bad inh 85.4, Mcl1 Noxa PPI 99.0, eIF4E 4G PPI 34.5
Cc1ccc(-c2onc3ccc(C4OCCO4)cc23)cc1	none
CCN1CCc2c(OCC(=O)N3N=C(c4cccs4)CC3c3ccc(F)cc3)cccc2C1=O (stereo not given)	none
COc1ccc(C2C(C#N)=C(N)Oc3cc4c(cc32)OCO4)cc1 (stereo not given)	p47phox inh 64
COCCCN1CN=C(Nc2nc3ccccc3o2)NC1	none
Clc1ccc2c(N/N=C/c3cccnc3)ccnc2c1	none
O=C(/C=C/c1cccs1)Nc1scc(-c2ccccc2)c1C(=O)O	Mcl1 Bid PPI 93.2, 14-3-3 Bad inh 92.1, eIF4E 4G PPI 92.4
CC(CN1CCN(C)CC1)OC(=O)c1ccc(F)cc1 (stereo not given)	14-3-3 Bad inh 91
CC(=O)N1CCN(c2nc(-c3cccs3)nc3ccccc23)CC1	none
CCN(C(=O)COC(=O)c1cc(-c2ccc(C)o2)nc2ccccc12)C1CCS(=O)(=O)C1 (stereo not given)	Mcl1 Noxa PPI 68 (no result: p47phox inh)
COc1ccc(-n2cc(CNC3CCC(O)CC3)c(-c3cccc(F)c3)n2)cc1 (stereo not given)	none
COc1cc(NC(=O)C(C)C)ccc1NC(=O)c1ccco1	p47phox inh 125
Cc1[nH]n(-c2ccccc2)c(=O)c1N=Nc1ccccc1O	none
O=c1[nH]c(CSc2nc3ccccc3s2)nc2ccccc12	none (no result: Mcl-1 Bim block)
CC1CN(C)C(C)C/C1=N\Oc1ccc([N+](=O)[O-])cc1 (stereo not given)	none
Cc1ccc(-c2nc3cc(NC(=O)C(C)C)ccc3o2)cc1	none
O=C1NNC(c2ccccc2)=N/C1=C\c1ccco1	Mcl1 Noxa PPI 65 (no result: Mcl-1 Bim block)
CC(=O)N1C(C)(C)CC(=NOC(=O)c2ccccc2)CC1(C)C	14-3-3 Bad inh 92
COc1cc(SSc2cc(OC)cc([N+](=O)[O-])c2N)c(N)c([N+](=O)[O-])c1	Mcl1 Noxa PPI 75 (no result: Mcl-1 Bim block)
O=c1cc(CO)oc(C(Nc2ccccn2)c2cccc(F)c2)c1O (stereo not given)	Mcl1 Noxa PPI 52
COc1ccc(C2NCCc3c2[nH]c2ccccc32)cc1CSc1nc2ccccc2s1 (stereo not given)	p47phox inh 58
CCOC(=O)C1=C(c2ccccc2)NC(N)=NC1c1ccc(OCc2ccc(Cl)cc2)c(OC)c1 (stereo not given)	14-3-3 Bad inh 94, p47phox inh 71, eIF4E 4G PPI 37 (no result: Mcl-1 Bim block)
CC(O)CNC(=O)C1CCN(Cc2ccc(OCc3ccccc3)cc2)CC1 (stereo not given)	Mcl1 Bid PPI 63
CCOC(=O)c1cnc(/N=C/N(C)C)s1	14-3-3 Bad inh 96.9
O=C(Nc1ccc(S(=O)(=O)Nc2nccs2)cc1)c1cc(-c2ccccc2Cl)nc2ccccc12	Mcl1 Bid PPI 99
Cc1ccc(NC(=S)NNC(=O)c2ccccc2O)c(C)c1	none
Cc1ccccc1N=Nc1c(C)[nH]n(-c2ccccc2)c1=O	eIF4E 4G PPI 59
Fc1ccc(Cn2nnnc2CN2CCN(C3CCCC3)CC2)cc1	14-3-3 Bad inh 78
O=C(NCC1CCCO1)c1ccc(CNS(=O)(=O)c2cccc(Cl)c2)cc1 (stereo not given)	none
COc1cc(/C=C2\SC(=Nc3ccc(O)cc3)NC2=O)cc(OC)c1O	Mcl1 Noxa PPI 62
O=C(O)C1Nc2c(O)cccc2C2C=CCC12 (stereo not given)	Mcl1 Bid PPI 86, 14-3-3 Bad inh 83[fluorescence artefact?], Mcl1 Noxa PPI 115, eIF4E 4G PPI 48[fluorescence artefact?]
CCOC(=O)c1sc(N)c(C(N)=O)c1C	p47phox inh 30.1
CC(=O)c1cccc(NC(=O)C(Sc2ncnc3ccccc23)c2ccccc2)c1 (stereo not given)	Mcl1 Bid PPI 56
Cc1nc(Nc2ccc3c(c2)OCCO3)c2oc3ccccc3c2n1	14-3-3 Bad inh 73
O=C(NCc1ccco1)C1CCCCN1S(=O)(=O)c1ccc(F)cc1 (stereo not given)	none
CCOC(=O)c1c2ccc(OCC(=O)NN)cc2n2ccccc12	none
O=C(CSc1nnnn1-c1ccc(F)cc1)c1ccc(O)c(O)c1	Mcl1 Noxa PPI 57
Cc1ccc(C)c(NC(=O)c2sc(Cl)nc2-c2ccccc2)c1	none
COc1ccc(NS(=O)(=O)c2ccc(N3CCOCC3)c(NC(=O)c3ccc(F)cc3)c2)cc1	none
CCNC(=S)N/N=C1\C(=O)c2cccc3cccc1c23	none
CC(C)(C)c1ccc(OCCOc2ccc(C(C)(C)C)cc2NC=O)c(NC=O)c1	none (no result: Mcl-1 Bim block)
COc1ccc(NC(=O)Cn2nnc(-c3ccccc3NC(=O)c3ccco3)n2)cc1	Mcl1 Bid PPI 66
CSc1ccccc1C(=O)Nc1nccs1	none
COCCn1c(N)c(N(Cc2ccccc2)C(=O)C2CCCC2)c(=O)[nH]c1=O	none
CCC(CC)NC(=O)c1cccc(Oc2ccccc2)c1	none
O=C(O)CC1COc2ccccc2N1C(=O)c1ccccc1Cl (stereo not given)	none
CCOC(=O)c1c(C)[nH]c(C(=O)CSc2nnc(CC(C)c3ccccc3)o2)c1C (stereo not given)	none
CCc1n[nH]c(=O)n1Cn1c(CC)n[nH]c1=O	p47phox inh 37
CCC(=C(c1ccc(OC)cc1)c1ccc(OC)cc1)c1cn(CC(O)CN2CCN(C)CC2)c2ccccc12 (stereo not given)	14-3-3 Bad inh 96[fluorescence artefact?], p47phox inh 78
CN1CCc2c(OCC(=O)N3N=C(c4cccs4)CC3c3ccc(F)cc3)cccc2C1=O (stereo not given)	Mcl1 Bid PPI 54
Nc1[nH]n2c(=O)cc(-c3ccccc3)nc2c1N=Nc1ccc2c(c1)OCO2	Mcl1 Noxa PPI 60
Cc1cc(C)cc(N(CC(=O)O)S(=O)(=O)c2c(C)noc2C)c1	none (no result: Mcl1 Noxa PPI)
O=C(CCNC(=O)c1ccccc1)Nc1cccnc1	none
CC(C)(C)N(CC#CCC1(O)c2ccccc2-c2ccccc21)CCO	none
O=C(OC1CCCCC1)c1ccc2c(c1)C1C=CCC1C(C(=O)O)N2 (stereo not given)	Mcl1 Bid PPI 98, Mcl1 Noxa PPI 108, p47phox inh 39, eIF4E 4G PPI 62[fluorescence artefact?]
CC1(C)CC(=O)C/C(=N\NC(=S)NCc2ccccc2)C1	none
CCCCN(C)CCCNC(=O)c1cn(CC)c2ccc(S(=O)(=O)N3CCc4ccccc4C3)cc2c1=O	Mcl1 Noxa PPI 53
CSc1nnc(-c2ccco2)c(-c2ccco2)n1	Mcl1 Noxa PPI 78
O=c1cc2oc3cc(O)c(O)cc3c(-c3ccccc3O)c-2cc1O	none (no result: Mcl-1 Bim block)
Cc1cc(OCC(=O)Nc2ccc(N3CCN(C(=O)c4ccco4)CC3)cc2)cc(C)c1Cl	Mcl1 Bid PPI 57
CCn1nc(C)c(CN2CCc3c([nH]c4ccccc34)C2c2ccc(F)c(OC)c2)c1C (stereo not given)	none
CC(=O)C1=C(C)N(Cc2ccccc2)C(=O)N[C@H]1c1ccco1	none (no result: Mcl-1 Bim block)
COc1cc(OC)nc(-n2ncc(Br)c(Br)c2=O)n1	none
